# Hit rate of the full screen: of about 1,200 compounds, about 480 (40%) were called active. Roughly 29% stayed inconclusive and do not appear here. This is one part of the list. Unmarked numbers belong to inactive results. Calls follow the shape of the dose curve; as a rule, active = well fitted inhibition curve with a large enough effect; inconclusive = small, poorly fitted or top-dose-only effect; inactive = no such curve, though single readings can be large or run the other way.
# Test: qHTS Assay to Find Inhibitors of Chronic Active B-Cell Receptor Signaling: Hit Validation in Primary Screen; also: nearly all actives have a fitted effect of over 75% in size
# Settings: ABC-DLBCL IkB-luc/CBR ratio luminescence, 4 h; series mostly up to 46.1 µM; activity change, negative = inhibition: at the top concentration
# How it was run: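 TMD8 ABC-DLBCL cells carrying doxycycline-inducible IkBa-green luciferase fusion and free red luciferase, 0.5% FBS, dosed 46 uM–3 nM with doxycycline for 4 h at 37C. Green/red luminescence ratio normalized to basal and 10 uM MG-132.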
# % is scaled to controls: 0 for no effect and ±100 for the full control effect; potency is read from the fitted curve at half-maximal effect.
SMILES,"activity change, negative = inhibition [%]",Potency
CC1=NN(C(N)=S)C(=O)C1N=Nc1ccccc1 (stereo unspecified),3.07,–
CCc1ccc(S(=O)(=O)Nc2ccc(-c3ccc4nnc(C)n4n3)cc2)s1,–,14.6 µM (active)
COc1cccc(CSc2nc3ccccc3cc2C=O)c1,–,2.59 µM (active)
O=C(Cc1n[nH]c(=O)c2ccccc12)OCC(=O)c1ccc2c(c1)OCCO2,–,20.6 µM (active)
Cc1noc(C)c1COc1ccc(CC(=O)NCc2ccccc2)cc1,–,14.6 µM (active)
Cc1cc(C)nc(SCc2ccc(C(=O)N/N=C/c3cccnc3)cc2)n1,31.9,–
COC(=O)C1C(O)=C(C=Nc2ccccc2)C(=O)CC1(C)C (stereo unspecified),–,16.4 µM (active)
COc1ccc(OCC(O)CN2CCN(c3ccccc3)CC2)cc1 (stereo unspecified),-11.5,–
COc1ccc(C2=Nn3c(nnc3-c3ccc(OC)cc3)SC2)cc1,–,14.6 µM (active)
CCCCn1c(-c2csc(C(C)C)c2)n[nH]c1=S,-7.52,–
Cc1ccc(C)c(NC(=S)N=Nc2c(O)n(C)c3ccc(S(=O)(=O)N4CCOCC4)cc23)c1,35.1,–
CCc1cc2c(SCC(=O)NC3CC3)ncnc2s1,-21.8,–
COc1ccc(NS(=O)(=O)c2cc(NC(=O)CNC(=O)c3cccc(OC)c3)ccc2C)cc1,48.4,–
CCCc1nnc(NC(=O)CCC(=O)NCCc2ccc(OC)c(OC)c2)s1,-8.23,–
C[C@]12CC[C@H]3C(=CCc4cc(O)ccc43)[C@@H]1CCC2=O,-23.1,–
CCOC(=O)C1C(C(=O)OC)=C(c2ccc(OC)cc2)c2ccccc2N1S(=O)(=O)C(F)(F)F (stereo unspecified),-14,–
COc1ccc(C(=O)n2c(-c3ccco3)nc3ccccc32)cc1,–,18.4 µM (active)
CCOC(=O)COc1cccc2c(=O)n(CC(=O)NCc3ccccc3)ccc12,41.5,–
Cc1ccc(CCC(=O)Nc2ncc(Cc3cc(Cl)ccc3Cl)s2)o1,–,1.3 µM (active)
CCOc1ccc(S(=O)(=O)N2c3ccccc3CC2C)cc1 (stereo unspecified),–,14.6 µM (active)
CCOc1ccc2c(c1)C(C)=CC(C)(C)N2S(=O)(=O)c1ccc(C)cc1,–,3.26 µM (active)
Cc1ccc2[nH]c(-c3ccccc3)cc(=O)c2c1,–,5.17 µM (active)
COc1ccc(CCCC(=O)N/N=C/c2cccc(OC)c2O)cc1C,-3.33,–

SMILES,"activity change, negative = inhibition [%]",Potency
Cc1ccc(S(=O)(=O)N(C)C[C@@H]2Oc3ccc(NC(=O)CCC(F)(F)F)cc3CC(=O)N([C@@H](C)CO)C[C@@H]2C)cc1,–,9.2 µM (active)
CCC(=O)[C@@]1(C)[C@H](C)C[C@H]2[C@@H]3CCC4=CC(=O)C=C[C@]4(C)[C@H]3[C@@H](O)C[C@@]21C,-30,–
COc1ccc(OC)c(/C=C/c2ccc3cccc(O)c3n2)c1,–,20.6 µM (active)
CC(C)NC(=S)N=Nc1c(O)[nH]c2ccc([N+](=O)[O-])cc12,-7.83,–
Nc1ncnc2c1ncn2C1OC(C(=O)NC2CC2)C(O)C1O (stereo unspecified),–,0.058 µM (active)
CCCn1nnc(NC(=S)NC(=O)c2ccc(-c3ccc(Br)cc3)o2)n1,-9.53,–
CC1=CC(C)(C)N(S(=O)(=O)c2ccc(C)cc2)c2ccccc21,–,14.6 µM (active)
CC(/C=N/NC(=O)c1n[nH]c2c1CCC2)=C\c1ccccc1,–,0.58 µM (active)
CCOC(=O)c1[nH]c(C)c(C(=O)Nc2cc(Cl)ccc2C)c1C,–,7.31 µM (active)
NNC(=O)c1cc2cc(OC(F)(F)F)ccc2[nH]1,0.4,–
Cc1cccc(C)c1NS(=O)(=O)c1ccc(-c2cnc(C3CC3)o2)cc1,–,0.291 µM (active)
S=c1nc2ccccc2c2nc(-c3ccccc3)[nH]n12,–,23.1 µM (active)
Cc1cccc(C)c1-n1c(C)cc(/C=N/NC(N)=S)c1C,-9.78,–
Cc1ccc(C)c(/C=N/NC(=S)NC(C)C)c1,-8.95,–
CC(C)CCOc1ccc(CO[C@@H]2[C@H]3OC(C)(C)O[C@H]3O[C@@H]2C(O)CO)cc1 (stereo partly specified),-2.53,–
COc1cc(C(=O)NNC(=S)Nc2ccc(S(N)(=O)=O)cc2)cc(OC)c1OC,-2.88,–
COc1cc(NC(=S)NC(=O)c2ccccc2F)ccc1NC(=O)c1ccco1,41.4,–
CCOC(=O)C1(C)C(C(=O)OC)=C(c2ccc(OC)cc2)c2ccccc2N1C(=O)OC (stereo unspecified),-6.99,–
CC(=O)Nc1ccc(S(=O)(=O)N2c3ccccc3C(C)=CC2(C)C)cc1,–,4.11 µM (active)
CCOc1ccc(NC(=O)c2cc(OC)nc3ccccc23)cc1,–,5.17 µM (active)
COC(=O)Nc1nc2ccc(Sc3ccccc3)cc2[nH]1,52,–
COc1cc(C(=O)N/N=C/c2ccsc2C)cc(OC)c1OC,–,2.31 µM (active)
Cc1cc2c(cc(C(=O)OCC(=O)NCc3cccs3)n2C(C)C)o1,–,8.2 µM (active)

# Source: PubChem BioAssay AID651558 (National Center for Advancing Translational Sciences (NCATS), 2012)
